# Laboratory results published in PubChem BioAssay.
# Values joined by “and” are separate entries in the source; they are usually repeats but may differ in a detail not shown here. Equal values may be shown once. Inconclusive results are not listed. Active and inactive are the calls of the source. Unless noted, no rule for the calls is given here.
# What was measured:
# [1] = P. berghei load reduction in hepatocytes – cell-based, HepG2, luciferase luminescence, HepG2 viability, primary screen (AID 624349; in the data active = parasite load remaining mostly below about 12%, no sharp cut-off; inactive = mostly above about 10%;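 also: 100% = mean of DMSO negative control wells on the same plate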); settings: P. berghei liver stage in HepG2, luciferase luminescence, concentration not given here; parasite load remaining: stronger effect = lower value; viability: measured here: HepG2 viability without parasites
# [2] = liver-stage malaria parasite load reduction – cell-based, known kinase inhibitor set, luminescence, hepatoma host viability (AID 624392); settings: Plasmodium liver stage in hepatoma cells, luciferase luminescence, concentration not given here; liver cell % of control: measured here: host liver cell viability; parasite % of control: stronger effect = lower value;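 also: infected cells incubated roughly two days before readout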
# [3] = altered dexamethasone sensitivity, NF-kB reporter, cell-based, luciferase, IL-1B stimulus (AID 624486); settings: IL-1B + dexamethasone, luminescence; percent of negative control (+Dex): actives lie on both sides, concentration not given here; z-score: measured here: IL-1B alone, no Dex;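 as to percent of negative control (+Dex): 100% = mean signal of vehicle control wells on the plate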
# [4] = C. elegans survival during P. aeruginosa infection – whole organism (AID 651566);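 also: tested at 14 µM; sign flipped so higher z means a lower ratio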; settings: C. elegans killed by P. aeruginosa, survival ratio
# [5] = pro-inflammatory signaling induction in mouse macrophages – cell-based, murine, luminescence (AID 652131); settings: murine macrophage pro-inflammatory reporter, stronger effect = higher value
# [6] = target: Cellular tumor antigen p53 (Homo sapiens) (UniProt P04637); test: GFP-p53 level modulators in HPV16+ cells – imaging, known kinase inhibitor set, EGFP/DsRed ratio (AID 1053116); settings: GFP-p53 stability, stronger effect = higher value; EGFP object count: measured here: GFP-p53 positive objects count;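 also: cells exposed to compounds for 24 h at 37 °C before reading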
# [7] = inducers of IRF3 signaling, differentiated THP-1 – cell-based, PMA-stimulated THP-1, luminescence (AID 1053176); settings: PMA-differentiated THP-1, IRF3 reporter luminescence; stronger effect = higher value
# [8] = viability loss with induced miR-34 in A549 – imaging, A549 dox-inducible miR-34, nuclei and caspase counts, primary screen (AID 1347080;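 active = compounds whose cell count with miR-34 switched on is under 0.7 times the count with it off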); settings: A549 miR-34 inducible, Hoechst nuclei count, 48 h
# [9] = MELAS cybrid and Rieske KO viability enhancers – cell-based, MELAS cybrids, Rieske KO mouse fibroblasts, CellTiter-Glo, primary screen (AID 1508586;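 active = mean z-score across replicates of 1.96 or higher in either the MELAS or the Rieske mutant cell line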;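 also: z relative to plate mean and SD of compound and empty wells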); settings: low glucose
# [10] = galactose survival enhancers in mitochondrial complex I cybrids – cell-based, galactose medium, ATP luminescence, primary screen (AID 1645843;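 active = z-score of at least 1.8 in each of two replicates, scored against plate mean and spread of sample wells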;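 also: positive z means more ATP and so rescue of galactose-driven cybrid death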); settings: complex I mutant cybrid cells, 72 h, stronger effect = higher value
# [11] = viability loss in pontine glioma line – cell-based, SU-DIPG-XIII, MIPE4.0, CellTiter-Glo, qHTS, dose response (AID 1347061; cut-off not given, nearly all actives have AC50 up to about 37 µM;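 also: cells exposed to compound for 48 hours before readout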); settings: CellTiter-Glo ATP luminescence
# [12] = viability loss in pontine glioma line – cell-based, JHH-DIPG-1, MIPE4.0, CellTiter-Glo, qHTS, dose response (AID 1347062; cut-off not given, nearly all actives have AC50 up to about 27 µM); settings: JHH-DIPG-1 viability, CellTiter-Glo ATP luminescence
# [13] = viability loss in pontine glioma line – cell-based, SU-DIPG-XXV, MIPE5.0, CellTiter-Glo, qHTS, dose response (AID 1347065; cut-off not given, nearly all actives have AC50 up to about 26 µM;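 also: cells exposed to compound for 48 hours before ATP readout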); settings: CellTiter-Glo ATP luminescence
# [14] = growth inhibition of DIPG cells – cell-based, MIPE4.0 library, CellTiter-Glo luminescence, qHTS (AID 1347066; cut-off not given, nearly all actives have AC50 up to about 30 µM;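 also: cells exposed to compound for 48 hours before readout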); settings: SU-DIPG-VI viability, CellTiter-Glo ATP luminescence
# [15] = JHH-DIPG-1 glioma cell viability, MIPE5.0 library, CellTiter-Glo luminescence, qHTS (AID 1347067; cut-off not given, nearly all actives have AC50 up to about 26 µM;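 also: cells exposed to compound for 48 hours before readout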); settings: JHH-DIPG-1 glioma viability, CellTiter-Glo ATP luminescence
# [16] = growth inhibition of DIPG cells – cell-based, MIPE5.0 library, qHTS (AID 1347068; cut-off not given, nearly all actives have IC50 up to about 30 µM); settings: SU-DIPG-XXV viability
# [17] = viability loss in pontine glioma line – cell-based, SU-DIPG-XVII, MIPE5.0, CellTiter-Glo, qHTS, dose response (AID 1347060; cut-off not given, nearly all actives have AC50 up to about 26 µM;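 also: cells exposed to compound for 48 hours before viability readout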); settings: CellTiter-Glo ATP luminescence
# [18] = stronger effect = lower value, cell number ratio, induced over uninduced
# [19] = measured here: relative caspase fold change +Dox/-Dox
# [20] = measured here: total cells with miR-34 induction, stronger effect = lower value
# [21] = measured here: total cells without miR-34 induction
# [22] = MELAS cybrid survival, CellTiter-Glo 48 h, stronger effect = higher value
# [23] = Rieske KO mouse fibroblast survival, CellTiter-Glo 72 h
# Sequence of Cellular tumor antigen p53 (Homo sapiens) (P04637 whole entry, looked up): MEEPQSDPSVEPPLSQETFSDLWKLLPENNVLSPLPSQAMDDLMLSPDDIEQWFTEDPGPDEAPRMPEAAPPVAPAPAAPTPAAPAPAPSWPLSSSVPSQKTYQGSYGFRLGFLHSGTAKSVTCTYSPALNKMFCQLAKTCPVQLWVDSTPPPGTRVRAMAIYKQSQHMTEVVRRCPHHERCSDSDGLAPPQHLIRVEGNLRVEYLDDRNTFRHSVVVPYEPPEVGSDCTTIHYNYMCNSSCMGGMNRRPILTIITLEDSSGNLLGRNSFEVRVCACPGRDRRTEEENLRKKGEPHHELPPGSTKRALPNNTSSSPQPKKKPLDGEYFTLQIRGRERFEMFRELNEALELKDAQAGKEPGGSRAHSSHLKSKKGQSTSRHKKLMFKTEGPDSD
structure (smiles),measurement,setting,value
Fc1ccc(-c2nc3n(c2-c2ccncc2)CCS3)cc1,parasite load remaining,[1],45.5% (inactive)
same,viability,[1],65.6%
same,liver cell % of control,[2],122%
same,parasite % of control,[2],126% (inactive)
same,percent of negative control (+Dex),[3],112% (inactive)
same,z-score,[3],2.42
same,z-score,[4],0.075 (inactive)
same,z-score,[5],2.76 (inactive)
same,EGFP object count,[6],4
same,EGFP/DsRed ratio,[6],0.154 (inactive)
same,fraction signal,[7],-0.0105 (inactive)
same,fold change,[8]; [18],0.866 (inactive)
same,fold change,[8]; [19],1.21
same,cell count,[8]; [20],4970
same,cell count,[8]; [21],5730
same,z-score,[9]; [22],1.07 (inactive)
same,z-score,[9]; [23],0.11
same,z-score,[10],-0.365 (inactive)
Cc1ccc(O)cc1Nc1ccnc2cc(-c3ccccn3)ccc12,liver cell % of control,[2],100%
same,parasite % of control,[2],65.6% (inactive)
same,percent of negative control (+Dex),[3],89.5% (inactive)
same,z-score,[3],-0.24
same,z-score,[4],-1.05 (inactive)
same,z-score,[5],5.39 (inactive)
same,EGFP object count,[6],3.5
same,EGFP/DsRed ratio,[6],0.137 (inactive)
same,fraction signal,[7],0.014 (inactive)
same,z-score,[9]; [22],-0.612
same,z-score,[9]; [23],4.8
COC1CCC2NC3C4NC5CCC(OC)CC5C4C4C(=O)NC(=O)C4C3C2C1 (stereo not given),liver cell % of control,[2],93.4%
same,parasite % of control,[2],178% (inactive)
same,percent of negative control (+Dex),[3],106% (inactive)
same,z-score,[3],1.79
same,z-score,[4],0.155 (inactive)
same,z-score,[5],-0.67 (inactive)
same,EGFP object count,[6],3
same,EGFP/DsRed ratio,[6],0.0486 (inactive)
same,fraction signal,[7],-0.005 (inactive)
same,z-score,[9]; [22],-0.302 (inactive)
same,z-score,[9]; [23],0.67
Cn1c(=O)c(Oc2ccc(F)cc2F)cc2cnc(NC3CCOCC3)nc21,percent of negative control (+Dex),[3],102% (inactive)
same,z-score,[3],-0.045
same,EGFP object count,[6],4
same,EGFP/DsRed ratio,[6],0.0482 (inactive)
same,fraction signal,[7],-0.007 (inactive)
same,outcome,[11],inactive
same,outcome,[12],inactive
same,outcome,[13],inactive
same,outcome,[14],inactive
same,outcome,[15],inactive
same,outcome,[16],inactive
C#Cc1cccc(Nc2ncnc3ccc(OCCCCNCCS(C)(=O)=O)cc23)c1,liver cell % of control,[2],80.2%
same,parasite % of control,[2],197% (inactive)
same,percent of negative control (+Dex),[3],70.5% (inactive)
same,z-score,[3],-1.95
same,z-score,[4],0.035 (inactive)
same,z-score,[5],-0.695 (inactive)
same,EGFP object count,[6],4
same,EGFP/DsRed ratio,[6],0.148 (inactive)
same,fraction signal,[7],0.0175 (inactive)
same,z-score,[9]; [22],-0.125 (inactive)
same,z-score,[9]; [23],-0.333
Cn1cc(C2=C(c3cn(CCCSC(=N)N)c4ccccc34)C(=O)NC2=O)c2ccccc21,parasite load remaining,[1],30.4% (inactive)
same,viability,[1],73.7%
same,liver cell % of control,[2],100%
same,parasite % of control,[2],330% (inactive)
same,percent of negative control (+Dex),[3],98% (inactive)
same,z-score,[3],0.705
same,EGFP object count,[6],1
same,EGFP/DsRed ratio,[6],0.00598 (inactive)
same,fraction signal,[7],-0.0115 (inactive)
same,z-score,[9]; [22],3.84 (active)
same,z-score,[9]; [23],-1.11
same,z-score,[10],-0.7 (inactive)
NS(=O)(=O)c1ccc(Nc2ncc(-c3ccccc3)o2)cc1,liver cell % of control,[2],108%
same,parasite % of control,[2],123% (inactive)
same,percent of negative control (+Dex),[3],117% (inactive)
same,z-score,[3],0.745
same,z-score,[4],-0.98 (inactive)
same,z-score,[5],0.209 (inactive)
same,EGFP object count,[6],3.5
same,EGFP/DsRed ratio,[6],0.0759 (inactive)
same,fraction signal,[7],-0.0035 (inactive)
same,z-score,[9]; [22],1.06 (inactive)
same,z-score,[9]; [23],-0.0466
Cc1cc(Cl)cc2c(N=Nc3ccc(S(N)(=O)=O)cc3)c(O)[nH]c12,liver cell % of control,[2],94.4%
same,parasite % of control,[2],139% (inactive)
same,percent of negative control (+Dex),[3],100% (inactive)
same,z-score,[3],0.945
same,z-score,[4],-0.145 (inactive)
same,z-score,[5],-0.3 (inactive)
same,EGFP object count,[6],2.5
same,EGFP/DsRed ratio,[6],0.092 (inactive)
same,fraction signal,[7],-0.0045 (inactive)
same,z-score,[9]; [22],0.0201 (inactive)
same,z-score,[9]; [23],-0.605
CN(C)c1cc2c(Nc3ccc4nc(Cc5ccccc5)[nH]c4c3)ncnc2cn1,liver cell % of control,[2],154%
same,parasite % of control,[2],105% (inactive)
same,percent of negative control (+Dex),[3],77% (inactive)
same,z-score,[3],-0.53
same,z-score,[4],0.16 (inactive)
same,z-score,[5],0.922 (inactive)
same,EGFP object count,[6],3
same,EGFP/DsRed ratio,[6],0.0121 (inactive)
same,fraction signal,[7],-0.006 (inactive)
same,z-score,[9]; [22],0.173 (inactive)
same,z-score,[9]; [23],-0.0343
c1ccc(Cc2nc3ccc(Nc4ncnc5ccccc45)cc3[nH]2)cc1,liver cell % of control,[2],166%
same,parasite % of control,[2],15.2% (inactive)
same,percent of negative control (+Dex),[3],83% (inactive)
same,z-score,[3],-0.365
same,z-score,[4],1.34 (inactive)
same,z-score,[5],4.91 (inactive)
same,EGFP object count,[6],5
same,EGFP/DsRed ratio,[6],0.119 (inactive)
same,fraction signal,[7],-0.007 (inactive)
same,z-score,[9]; [22],0.254 (inactive)
same,z-score,[9]; [23],-0.299
CCN(CC)Cc1ccc(Nc2nccc(-c3cnn4ncccc34)n2)cc1,liver cell % of control,[2],52.3%
same,parasite % of control,[2],12.5% (active)
same,percent of negative control (+Dex),[3],3% (active)
same,z-score,[3],-9.2
same,z-score,[4],-0.59 (inactive)
same,z-score,[5],-2.04 (inactive)
same,EGFP object count,[6],3
same,EGFP/DsRed ratio,[6],0.0517 (inactive)
same,fraction signal,[7],0.0075 (inactive)
same,z-score,[9]; [22],0.539 (inactive)
same,z-score,[9]; [23],1.65
COc1ccc(-c2oc3ncnc(N)c3c2-c2ccc(NC(=O)Nc3cc(C(F)(F)F)ccc3F)cc2)cc1,liver cell % of control,[2],50%
same,parasite % of control,[2],186% (inactive)
same,percent of negative control (+Dex),[3],93.5% (inactive)
same,z-score,[3],-2.24
same,z-score,[4],0.785 (inactive)
same,z-score,[5],-0.472 (inactive)
same,EGFP object count,[6],6
same,EGFP/DsRed ratio,[6],0.0596 (inactive)
same,fraction signal,[7],0.007 (inactive)
same,AC50,[17],3.72 µM (active)
same,AC50,[13],1.66 µM (active)
same,AC50,[15],9.34 µM (active)
same,z-score,[9]; [22],-1.1 (inactive)
same,z-score,[9]; [23],-0.0748
COC(=O)c1ccc2c(c1)/C(=C\c1cc(Br)c(O)c(Br)c1)C(=O)N2,liver cell % of control,[2],150%
same,parasite % of control,[2],12.2% (active)
same,percent of negative control (+Dex),[3],110% (inactive)
same,z-score,[3],0.355
same,z-score,[4],-0.645 (inactive)
same,z-score,[5],-0.838 (inactive)
same,EGFP object count,[6],1
same,EGFP/DsRed ratio,[6],0.00779 (inactive)
same,fraction signal,[7],-0.012 (inactive)
same,z-score,[9]; [22],-0.186 (inactive)
same,z-score,[9]; [23],-0.227
N#Cc1c(NC(=O)c2ccccc2F)sc2c1CCCC2,liver cell % of control,[2],160%
same,parasite % of control,[2],60.7% (inactive)
same,percent of negative control (+Dex),[3],282% (active)
same,z-score,[3],14.4
same,z-score,[4],0.24 (inactive)
same,z-score,[5],2.53 (inactive)
same,EGFP object count,[6],0
same,EGFP/DsRed ratio,[6],0 (inactive)
same,fraction signal,[7],-0.0035 (inactive)
same,fold change,[8]; [18],0.993 (inactive)
same,fold change,[8]; [19],0.12
same,cell count,[8]; [20],5190
same,cell count,[8]; [21],5220
same,z-score,[9]; [22],0.104 (inactive) and 0.195 (inactive)
same,z-score,[9]; [23],-0.249 and 0.00256
same,z-score,[10],0.305 (inactive)
